Reference: PubChem BioAssay AID1159580 (chemical genetic matrix, 2015)
Screen size: about 5,500 compounds; about 2,000 (36%) were called active. About 18% were inconclusive and are not listed. No stated cut-off is given here; in the data, active means normalized growth mostly below about 0.91 (no sharp cut-off); inconclusive means no clear call, values can overlap the other calls; inactive means mostly above about 0.92. The list shows a part of the results.

Assay: chemical genetic growth profiling, strain panel (AID 1159580);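 further: tested at 20 µM; growth read once vehicle control cultures reached saturation at 30 °C; 1 = growth at the plate median or of vehicle wells; lower values mean less growth of the strain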
Conditions: growth OD

Measured: normalized growth

ClC1=C(Cl)C2(Cl)C3C4C=CC(C4)C3C1(Cl)C2(Cl)Cl (configuration not stated)
active: S. cerevisiae deletion strains, locus YNL307C, strain MCK1, active compounds read low 0.48
inactive: S. cerevisiae deletion strains, locus YJR075W, strain HOC1, active compounds read low 1.01 | S. cerevisiae deletion strains, locus YKL009W, strain mrt4, active compounds read low 0.953 | S. cerevisiae deletion strains, locus YKL068W, active compounds read low 0.996 | S. cerevisiae deletion strains, locus YKL085W, strain MDH1 (second series), active compounds read low 0.996 | S. cerevisiae deletion strains, locus YKL085W, strain MDH1, active compounds read low 0.996 | S. cerevisiae deletion strains, locus YKL160W, strain elf1, active compounds read low 0.998 | S. cerevisiae deletion strains, locus YKL190W, strain CNB1, active compounds read low 1 | S. cerevisiae deletion strains, locus YKR001C, strain vps1, active compounds read low 0.998 | S. cerevisiae deletion strains, locus YKR026C, strain gcn3, active compounds read low 0.997 | S. cerevisiae deletion strains, locus YKR091W, strain srl3, active compounds read low 0.996 | S. cerevisiae deletion strains, locus YLL001W, strain dnm1, active compounds read low 0.998 | S. cerevisiae deletion strains, locus YLL026W, active compounds read low 1 | S. cerevisiae deletion strains, locus YLL041C, strain sdh2, active compounds read low 0.994 | S. cerevisiae deletion strains, locus YLR027C, strain aat2, active compounds read low 1.01 | S. cerevisiae deletion strains, locus YLR039C, strain RIC1, active compounds read low 0.942 | S. cerevisiae deletion strains, locus YLR058C, strain SHM2, active compounds read low 0.991 | S. cerevisiae deletion strains, locus YLR102C, strain apc9, active compounds read low 1 | S. cerevisiae deletion strains, locus YLR113W, strain HOG1, active compounds read low 0.892 | S. cerevisiae deletion strains, locus YLR221C, strain rsa3, active compounds read low 0.985 | S. cerevisiae deletion strains, locus YLR258W, strain gsy2, active compounds read low 0.997 | S. cerevisiae deletion strains, locus YLR262C, strain YPT6 (second series), active compounds read low 0.94 | S. cerevisiae deletion strains, locus YLR262C, strain YPT6, active compounds read low 0.859 | S. cerevisiae deletion strains, locus YLR268W, strain sec22, active compounds read low 0.98 | S. cerevisiae deletion strains, locus YLR320W, strain mms22, active compounds read low 0.994 | S. cerevisiae deletion strains, locus YLR330W, strain CHS5, active compounds read low 1 | S. cerevisiae deletion strains, locus YLR342W, strain FKS1 (second series), active compounds read low 0.916 | S. cerevisiae deletion strains, locus YLR342W, strain FKS1, active compounds read low 0.995 | S. cerevisiae deletion strains, locus YLR357W, strain rsc2, active compounds read low 1.02 | S. cerevisiae deletion strains, locus YLR370C, strain arc18, active compounds read low 0.997 | S. cerevisiae deletion strains, locus YLR371W, strain rom2, active compounds read low 0.981 | S. cerevisiae deletion strains, locus YLR384C, strain iki3, active compounds read low 0.988 | S. cerevisiae deletion strains, locus YLR418C, strain cdc73, active compounds read low 0.894 | S. cerevisiae deletion strains, locus YML016C, strain PPZ1, active compounds read low 0.998 | S. cerevisiae deletion strains, locus YML032C, strain rad52, active compounds read low 0.976 | S. cerevisiae deletion strains, locus YML120C, strain ndi1, active compounds read low 1 | S. cerevisiae deletion strains, locus YML124C, strain tub3, active compounds read low 0.984 | S. cerevisiae deletion strains, locus YMR058W, strain fet3, active compounds read low 0.999 | S. cerevisiae deletion strains, locus YMR078C, strain ctf18, active compounds read low 0.979 | S. cerevisiae deletion strains, locus YMR125W, strain sto1, active compounds read low 1 | S. cerevisiae deletion strains, locus YMR129W, active compounds read low 0.998 | S. cerevisiae deletion strains, locus YMR205C, strain PFK2, active compounds read low 0.99 | S. cerevisiae deletion strains, locus YMR223W, strain ubp8, active compounds read low 0.949 | S. cerevisiae deletion strains, locus YMR231W, strain pep5, active compounds read low 0.982 | S. cerevisiae deletion strains, locus YMR263W, strain SAP30, active compounds read low 0.999 | S. cerevisiae deletion strains, locus YMR307W, strain GAS1, active compounds read low 1.07 | S. cerevisiae deletion strains, locus YNL067W, strain RPL9B, active compounds read low 1 | S. cerevisiae deletion strains, locus YNL071W, strain lat1, active compounds read low 1.01 | S. cerevisiae deletion strains, locus YNL128W, strain TEP1, active compounds read low 0.992 | S. cerevisiae deletion strains, locus YNL153C, strain GIM3, active compounds read low 1.01 | S. cerevisiae deletion strains, locus YNL183C, strain NPR1, active compounds read low 0.951 | S. cerevisiae deletion strains, locus YNL209W, strain ssb2, active compounds read low 0.997 | S. cerevisiae deletion strains, locus YNL233W, strain BNI4, active compounds read low 0.986 | S. cerevisiae deletion strains, locus YNL248C, strain rpa49, active compounds read low 1.01 | S. cerevisiae deletion strains, locus YNL250W, strain rad50, active compounds read low 0.99 | S. cerevisiae deletion strains, locus YNL271C, strain bni1, active compounds read low 0.99 | S. cerevisiae deletion strains, locus YNL298W, strain CLA4, active compounds read low 0.981 | S. cerevisiae deletion strains, locus YNL322C, strain KRE1 (second series), active compounds read low 0.97 | S. cerevisiae deletion strains, locus YNL322C, strain KRE1, active compounds read low 1 | S. cerevisiae deletion strains, locus YNR049C, strain mso1, active compounds read low 0.995 | S. cerevisiae deletion strains, locus YNR052C, strain pop2, active compounds read low 0.979 | S. cerevisiae deletion strains, locus YOL006C, strain TOP1, active compounds read low 0.969 | S. cerevisiae deletion strains, locus YOL012C, strain htz1 1.09 | S. cerevisiae deletion strains, locus YOL147C, strain pex11, active compounds read low 0.996 | S. cerevisiae deletion strains, locus YOR001W, strain rrp6, active compounds read low 0.993 | S. cerevisiae deletion strains, locus YOR061W, strain CKA2, active compounds read low 1 | S. cerevisiae deletion strains, locus YOR069W, strain VPS5, active compounds read low 0.996 | S. cerevisiae deletion strains, locus YOR070C, strain gyp1, active compounds read low 0.982 | S. cerevisiae deletion strains, locus YOR080W, strain dia2, active compounds read low 0.989 | S. cerevisiae deletion strains, locus YOR083W, strain WHI5, active compounds read low 0.991 | S. cerevisiae deletion strains, locus YOR106W, strain vam3, active compounds read low 0.97 | S. cerevisiae deletion strains, locus YOR136W, strain idh2, active compounds read low 0.98 | S. cerevisiae deletion strains, locus YOR144C, strain elg1, active compounds read low 0.991 | S. cerevisiae deletion strains, locus YOR184W, strain ser1, active compounds read low 0.911 | S. cerevisiae deletion strains, locus YOR231W, strain MKK1, active compounds read low 1.04 | S. cerevisiae deletion strains, locus YOR265W, strain rbl2, active compounds read low 0.991 | S. cerevisiae deletion strains, locus YOR270C, strain vph1, active compounds read low 0.967 | S. cerevisiae deletion strains, locus YOR290C, strain snf2, active compounds read low 0.991 | S. cerevisiae deletion strains, locus YOR316C, strain cot1, active compounds read low 1 | S. cerevisiae deletion strains, locus YPL051W, strain arl3, active compounds read low 1.01 | S. cerevisiae deletion strains, locus YPL055C, strain LGE1, active compounds read low 0.99 | S. cerevisiae deletion strains, locus YPL078C, strain atp4, active compounds read low 1 | S. cerevisiae deletion strains, locus YPL106C, strain sse1, active compounds read low 1 | S. cerevisiae deletion strains, locus YPL240C, strain hsp82, active compounds read low 1 | S. cerevisiae deletion strains, locus YPL241C, strain CIN2, active compounds read low 1.01 | S. cerevisiae deletion strains, locus YPL256C, strain CLN2, active compounds read low 1.04 | S. cerevisiae deletion strains, locus YPR119W, strain clb2, active compounds read low 0.987 | S. cerevisiae deletion strains, locus YPR141C, strain kar3, active compounds read low 0.982 | S. cerevisiae deletion strains, locus YPR163C, strain tif3, active compounds read low 0.981 | S. cerevisiae deletion strains, locus YPR167C, strain met16, active compounds read low 0.977 | S. cerevisiae deletion strains, strain wtn01, active compounds read low 0.983 | S. cerevisiae strains, strain wild type, active compounds read low 1.01
